High-throughput results deposited in PubChem by Sanford-Burnham Center for Chemical Genomics.
In the library only some 3% were active in any assay of this set; here they are far more common.
SENP8 block-1 – human SENP8 protease inhibitors, primary screen, biochemical, fluorescence, Nedd8 protein substrate, uHTS; Sentrin-specific protease 8 (Homo sapiens), Q96LD8; recombinant SENP8; actives 0.64% (n = 360,000); inhibition, % at 20 µM; in the data active = inhibition mostly above about 40%, no sharp cut-off; inactive = mostly below about 27%
TRAIL sens C8 – viability loss with TRAIL in NB7+C8 cells, primary screen, TRAIL sensitizer project, cell-based, ATPlite luminescence. inhibition (viability loss, TRAIL sensitization), % at 10 µM. actives 1% (n = 360,000). AID 624354, 2012;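 active = compounds causing at least 50% loss of cell viability in the single-dose screen, relative to plate controls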
SENP7 block – SENP7 protease inhibitors, primary screen, biochemical, luminescence, uHTS; Sentrin-specific protease 7 (Homo sapiens), Q9BQF6; recombinant SENP7, Z-RLRGG-aminoluciferin luminescence, 40 min; inhibition, % at 5 µM; actives 1.5% (n = 330,000); AID 434973, 2010;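 active = inhibition above about 50% at the single test dose, limit read from the data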
SENP8 block-2 – SENP8 protease inhibitors, primary screen, biochemical, luminescence | purified SENP8, Z-RLRGG-aminoluciferin cleavage | inhibition, % at 10 µM | actives 1.2% (n = 330,000) | AID 2540, 2010; in the data active = inhibition above about 50%
SENP6 inh – SENP6 protease inhibitors, primary screen, biochemical, luminescence, uHTS; Recombinant SENP6 catalytic domain, aminoluciferin luminescence; inhibition, % at 10 µM; actives 1.8% (n = 330,000); Sentrin-specific protease 6 (Homo sapiens), Q9GZR1;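 active = inhibition above about 50% at the single tested dose, limit read from the data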
Target sequence (Q9GZR1 628-1112 limits assumed): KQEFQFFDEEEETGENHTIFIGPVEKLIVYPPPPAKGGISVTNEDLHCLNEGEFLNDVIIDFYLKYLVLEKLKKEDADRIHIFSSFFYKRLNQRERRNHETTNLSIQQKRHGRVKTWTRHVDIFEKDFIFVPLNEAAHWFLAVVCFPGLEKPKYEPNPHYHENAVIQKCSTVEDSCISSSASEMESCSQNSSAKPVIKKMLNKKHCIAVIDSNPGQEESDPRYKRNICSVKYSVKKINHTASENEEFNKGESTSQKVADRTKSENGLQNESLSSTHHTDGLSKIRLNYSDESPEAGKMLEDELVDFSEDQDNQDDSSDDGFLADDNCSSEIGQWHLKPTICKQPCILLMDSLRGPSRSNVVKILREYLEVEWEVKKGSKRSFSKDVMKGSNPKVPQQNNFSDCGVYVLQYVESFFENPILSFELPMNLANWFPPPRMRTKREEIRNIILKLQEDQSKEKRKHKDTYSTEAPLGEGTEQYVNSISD
PPC-1+TRAIL kill – compounds killing PPC-1 cancer cells with TRAIL present, primary screen, TRAIL potentiator project, ATPLite luminescence, uHTS; AID 1443, 2008; actives 0.41% (n = 220,000); PPC-1 cells + TRAIL, ATPLite viability luminescence; cell killing (% activity), % at 4 µM or 5 µM;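 active = cell killing above 50% in the first pass at 4 µM, then a duplicate retest at 5 µM averaging 50% or more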
SENP8 confirm – SENP8 protease inhibitors, retest, confirmation, biochemical, luminescence, single concentration; shares compounds with SENP7 block; inhibition, % at 12.5 µM; AID 488912, 2010; actives 40% (n = 6,200); Recombinant SENP8, Z-RLRGG-aminoluciferin luminescence, 60 min;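 active = mean inhibition across replicates above about 50%, limit read from the data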
SENP6 conf – SENP6 protease inhibitors, confirmation, biochemical, luminescence, single concentration. actives 58% (n = 6,200). shares compounds with SENP7 block. recombinant SENP6, Z-RLRGG-aminoluciferin luminescence. AID 488915, 2010. inhibition, % at 12.5 µM
SENP7 confirm – SENP7 protease inhibitors, retest, confirmation, biochemical, luminescence, single concentration. inhibition, % at 12.5 µM. actives 69% (n = 6,200). AID 488917, 2010. recombinant SENP7, Z-RLRGG-aminoluciferin luminescence, 40 min. shares compounds with SENP7 block
Casp3 SENP sel – caspase-3 protease inhibitors, confirmation, selectivity assay for SENP inhibitor project, biochemical, single concentration. inhibition, % at 12.5 µM. purified caspase-3, Z-DEVD-aminoluciferin luminescence, 60 min. shares compounds with SENP7 block. actives 60% (n = 6,200);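 active = mean inhibition above about 50%, limit read from the data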
Target sequence (P42574 28-227 limits assumed): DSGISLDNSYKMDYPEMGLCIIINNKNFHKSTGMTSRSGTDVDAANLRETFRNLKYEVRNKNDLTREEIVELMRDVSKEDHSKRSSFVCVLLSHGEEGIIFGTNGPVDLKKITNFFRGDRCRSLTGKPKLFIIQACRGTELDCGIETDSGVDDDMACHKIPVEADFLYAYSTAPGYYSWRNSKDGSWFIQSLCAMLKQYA
Luc interf – counter-screen for SENP inhibitors: luminescence interference. shares compounds with SENP7 block. Pre-incubated SENP8/Z-RLRGG-aminoluciferin, luciferase luminescence interference. inhibition, % at 12.5 µM. actives 39% (n = 6,200). AID 488919;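 active = mean inhibition above about 50% when retested at one dose, limit read from the data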
Hits are given with their value; i = inactive; nt = not tested or not shown.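 Rule for the calls, unless noted: active = mean inhibition above about 50% in the one-dose retest (limit read from the data); inactive = the rest.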

SMILES	SENP8 block-1	TRAIL sens C8	SENP7 block	SENP8 block-2	SENP6 inh	PPC-1+TRAIL kill	SENP8 confirm	SENP6 conf	SENP7 confirm	Casp3 SENP sel	Luc interf
CCOC(=O)c1ccc(N2C(=O)[C@@H](c3ccccc3)[C@H]2c2ccccc2)cc1	i	i	i	i	i	nt	nt	nt	nt	nt	nt
O=c1nc2c(-c3cccc(Br)c3)n[nH]n2c2ccccc12	i	i	80	92	88	nt	i	i	i	61	i
COc1ccccc1N1CCN(C(=O)CN2C(=O)c3cccc4cccc(c34)C2=O)CC1	i	i	i	i	i	i	nt	nt	nt	nt	nt
COc1ccc(OC)c(/C=C/C(=O)OCC(=O)Nc2nnc(-c3ccccc3)o2)c1	i	i	i	i	i	nt	nt	nt	nt	nt	nt
Cc1ccc(S(=O)(=O)N2CCOC2CNC(=O)C(=O)NCCN(C)C)cc1 (stereo not given)	i	i	i	i	i	nt	nt	nt	nt	nt	nt
CCOC(=O)c1sc(NC(=O)Nc2ccccc2)cc1C	i	73	89	81	98	60	91	91	98	68	72
COc1ccc(NC(=O)c2ccc3c(c2)OCO3)cc1	i	i	60	62	68	nt	63	61	87	88	72
CCOC(=O)c1c(C)[nH]c(C)c1C(=O)COC(=O)c1cccs1	i	i	i	i	i	nt	nt	nt	nt	nt	nt
CN(CCCNC(=O)c1ccc(CS(=O)c2ccc(Br)cc2)o1)Cc1ccccc1 (stereo not given)	i	i	i	i	i	nt	nt	nt	nt	nt	nt
COc1ccc(-n2nc3cc(C)c(N)c(Br)c3n2)cc1	i	i	i	i	63	i	i	i	53	i	i
Cc1cccc(C(=O)Nc2sc3c(c2C#N)CCCCC3)c1	i	i	77.2	i	i	i	i	i	i	i	i
CCCCn1c(=O)[nH]c(=O)c2c1nc(-c1ccccc1OC(F)F)n2C	i	i	i	i	i	nt	nt	nt	nt	nt	nt
Cc1ccc(C)c(-c2nc3cc(N)ccc3o2)c1	i	i	i	i	55	i	i	i	69	i	50
Cc1c(C)c2ccc(OCC(=O)Nc3nccs3)cc2oc1=O	i	54.6	83.7	51.0	56.1	nt	i	i	i	i	i
Cc1cc(C(=O)NNC2CC(=O)N(c3ccc4ccccc4c3)C2=O)c(C)o1 (stereo not given)	i	i	i	i	i	i	nt	nt	nt	nt	nt
Cc1oc2cc3oc(=O)c(CCC(=O)N(C)CC(=O)O)c(C)c3cc2c1C	i	i	i	i	i	nt	nt	nt	nt	nt	nt
COc1ccc(C(=O)Oc2ccc(/C=N/O)cc2)cc1	i	i	61.0	52.9	78.7	i	66.9	66.8	90.1	73.2	i
O=C(O)CCc1ccc(-c2ccc(Cl)cc2)o1	i	i	i	i	73	i	68	61	88	66	81
Cc1cccc(/C=N/NC(=O)Cn2nnnc2N)n1	i	i	i	i	i	i	nt	nt	nt	nt	nt
O=C(/C=C/c1ccc2c(c1)OCO2)c1ccc(F)cc1	i	i	i	i	i	i	nt	nt	nt	nt	nt
Cc1c(C(=O)O)cnc2cc(-c3ccc(Cl)cc3)nn12	i	i	82	82	91	i	89	88	100	93	87
COc1ccc(S(=O)(=O)N2CCC[C@H]2C(=O)N2CCC[C@H]2C(=O)NCc2ccncc2)cc1C	i	i	nt	nt	nt	nt	nt	nt	nt	nt	nt
COC(=O)c1ccc(-c2ccc(C(c3c(C)[nH][nH]c3=O)c3c(C)[nH][nH]c3=O)o2)cc1	i	i	i	i	i	nt	nt	nt	nt	nt	nt
O=C(C(=O)N1CCN(c2ccccc2)CC1)c1ccccc1	i	i	nt	nt	nt	nt	nt	nt	nt	nt	nt
OC1=C(O)c2nc3cc(F)ccc3nc21	i	i	i	i	i	i	nt	nt	nt	nt	nt
SMILES	SENP8 block-1	TRAIL sens C8	SENP7 block	SENP8 block-2	SENP6 inh	PPC-1+TRAIL kill	SENP8 confirm	SENP6 conf	SENP7 confirm	Casp3 SENP sel	Luc interf
COc1ccc(S(=O)(=O)Nc2ccc(-n3cnnn3)cc2)cc1[N+](=O)[O-]	i	i	i	i	i	nt	nt	nt	nt	nt	nt
O=C(CN(CCO)c1ccccc1)Nc1ccc(Cl)c(S(=O)(=O)N2CCOCC2)c1	i	i	i	i	i	i	nt	nt	nt	nt	nt
Cc1ccc2c(c1)c(=O)c1c3n2CCN(C(=O)CCl)C3CC1 (stereo not given)	i	i	i	i	50	i	i	60	i	i	i
CC1(C(=O)NS(=O)(=O)C2CC2)CCCN(C(=O)c2ccco2)C1 (stereo not given)	i	i	nt	nt	nt	nt	nt	nt	nt	nt	nt
O=C(O)c1cccc(N/N=C/c2cccc3ccccc23)c1	i	i	55	95	97	nt	100	100	103	94	99
CC(=O)N/C(=C\c1ccc(C)o1)C(=O)NCc1ccccc1	i	i	i	i	i	nt	nt	nt	nt	nt	nt
Cc1ccc(NC(=O)c2nc[nH]c2C(=O)Nc2ccccc2F)cc1	i	i	nt	nt	nt	nt	nt	nt	nt	nt	nt
O=Nc1c2nc3ccccc3n(O)c-2c2ccccc12	i	i	i	i	50	i	i	i	i	53	i
Cc1ccc(-c2nc(-c3ccncc3)no2)c(Cl)c1	i	55	89	75	71	nt	i	i	i	i	i
COc1ccc(-c2nsc(SCC(=O)NCC3CCCO3)n2)cc1 (stereo not given)	i	i	i	i	i	i	nt	nt	nt	nt	nt
CCCCN1CC[C@@H]2C=CC[C@H](C(=O)OC)[C@@H]2C1=O	i	i	i	nt	nt	nt	nt	nt	nt	nt	nt
Oc1cccc(/C=C/c2ccc3cccc(O)c3n2)c1	i	i	96	94	94	nt	97	98	102	92	97
O=C(Nc1nc2ccccc2[nH]1)c1ccc(Cl)cc1	i	87	90	87	93	nt	i	92	100	93	i
CC(C)c1ccc(/C=C/C(=O)O)cc1	i	i	i	i	i	i	nt	nt	nt	nt	nt
COCCCNC(=O)CC1C[C@H](C(=O)N2CCOCC2)[C@@]2(C)c3[nH]c4ccc(OC)cc4c3CCN2C1=O (stereo not given in full)	i	i	i	nt	nt	nt	nt	nt	nt	nt	nt
O=c1c2c(nc3cc(-c4ccc(F)cc4)[nH]n13)CCCC2	i	53	55	i	54	i	i	i	i	i	i
